# According to the supplement of paper PMC10681739:
# Target: RUNX1 (UniProt Q01196)
# Assay: RUNX1 binding intensity (PBM fluorescence) in presence of ETS1, normalised to RUNX1-only experiment (arbitrary fluorescence units); higher = stronger binding
# Details: RUNX1 concentration 2 nM; ETS1 concentration 25 nM
# Description: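 Cooperative gcPBM on 36-bp genomic probes with neighbouring ETS1 and RUNX1 sites. Recombinant human RUNX1 (2 nM) was incubated alone or with ETS1 (25 nM) and detected with anti-RUNX1 antibody plus Alexa488 secondary. Values are medians over 4 replicate spots; the RUNX1+ETS1 data were normalised to the RUNX1-only data. The probes sit in constant array flanks that are not printed.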
# 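Also: Full-length recombinant human ETS1 or RUNX1 bound to double-stranded 36-bp genomic probes on microarrays, detected by protein-specific primary antibody and Alexa488 secondary, spot fluorescence as median of four replicate spots.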
# Chain of RUNX1 (Q01196 whole entry): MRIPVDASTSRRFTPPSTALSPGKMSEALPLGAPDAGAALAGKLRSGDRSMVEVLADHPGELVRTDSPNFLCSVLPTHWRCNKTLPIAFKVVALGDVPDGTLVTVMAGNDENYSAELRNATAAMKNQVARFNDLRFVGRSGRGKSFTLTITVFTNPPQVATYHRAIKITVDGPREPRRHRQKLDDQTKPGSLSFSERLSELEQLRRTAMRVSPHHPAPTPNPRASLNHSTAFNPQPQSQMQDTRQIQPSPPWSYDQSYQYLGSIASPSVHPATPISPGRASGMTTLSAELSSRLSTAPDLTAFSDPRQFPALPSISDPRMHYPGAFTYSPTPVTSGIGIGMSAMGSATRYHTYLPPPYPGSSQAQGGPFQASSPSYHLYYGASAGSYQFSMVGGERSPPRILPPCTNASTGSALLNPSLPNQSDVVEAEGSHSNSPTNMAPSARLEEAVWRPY
row,Sequence,RUNX1 binding intensity
1,GGATTAGAACTGCTTCCTCCTGTGGTTTACCAGAAA,1840
2,AGCCGTCATTCAGGATGTGGTGACAGACATGGAGAC,1320
3,GACGGGAGCACCGGAAGCGGTCTTTCCCCGAGCGGA,2370
4,CTTACAGTCACAACAGGATGTGGTTTGACATTTACT,3860
5,AAACCCTGAGTAATCGGAAGTGGTTAGGAGTGAGAG,1310
6,GCGCTTCCTGCCAGCTTGGAGGATAACCGCCTACCG,1730
7,CCTGTCCGGAAGTCCTGAGAGGGAATCGCCCGCAAA,1690
8,GTAAGTAGGCCAGGAAGTGGTCACTGCAGCATGTGA,1440
9,GACTTTTACGGAAATAGCAGTCCAAAACCGCGTCTA,1170
10,AGCTCAATTTCCTGGCGTGTAACATGGCCACAAGGG,1390
11,ACTCCTCCCGCTTCCGCTGCCGCAGCCGGTCGTAAC,3470
12,GCAGCCCAGCTTCCTGCAGACCAAAACCACAAGCAG,4140
13,GCCACACTTCCGGCGGGGCTGCGACCGCAGAGGGGC,3600
14,GTTGCAGGAAACGATGGGTTTTGTGGTATGAACTGC,1700
15,TTTATCATGAATGCAGGATGTGGGCAGACTCACAGC,1280
16,CAGTGAACAGTTTCCTGTTCCTGTGGTTTTGACTTT,3980
17,GGTCCGGATGTATAAAGCGCGGCCCCCTGCGGGGAG,997
18,CCATCCAGGAAGCTTATGGTGCGACCGCAGTGTGCC,1160
19,TTCTTCCCCCTTCCGGTCGCTGAGTGGTTGAGGCCG,2500
20,CTACTTTCCGGTCAACGCGGCCTGCGGTACCACCTC,2720

row,Sequence,RUNX1 binding intensity
1,TTCATTTCTACCTTCCTGTGGTCTTTTTGCCTCCGA,2320
2,GCTCCGCTTCCGGGAGGCGGGGCTTCTGCGGGTTCC,1710
3,CTCTGAACTTCCTCTCTTTTAACCACAACTTACTAC,14100
4,GAGGCGACCCACATCCGCTGTGCGGGGGCAACTGCA,6600
5,CTCTCACTTCCCGTGTGAGAAAAACCACAGAAAAGC,4200
6,ATCACAAGCAGAGGATGTGGTTAGTGTTTCGTTCCA,2160
7,GTGCCGGCGGCCGGATGTGGGCGGGGCCACGGGGAG,4170
8,TAAGAAAAACAGTCATCCTGCGGTTTCCATTTGTGA,5090
9,GCCAAGGCCTTCCGCCGAGTTGGTTTTTGGGTTGTT,952
10,ACTCACACCACGGAAACTGCGGCTCGGCAGGCTGAG,885
11,TTGGTCAGCCTGCTTCCGGCTGTGGCTTCAGTTAGT,1420
12,AAACCAGAGGAAGTGGATTCCAACCACAAACCTCAC,2100
13,GCTTGTCTTCCGGTTTCGTCGCCGCCGCAGGCGCAC,1780
14,TGGTGGCTATTTCCTCTCCCGCTGTGGTCCCTGGAG,1470
15,GCACAGGCCGGAAGGAAAAGGGTTGTGGGGCTCATT,952
16,TGCGAGGTTGCCAGGAAACCGCGAAGCCGAGGTCCC,1530
17,TCAAGTTTGGTAACAGGATGTGGTAGGAGGAACACA,1730
18,CCTCAAAACCCGGAAACGCCTTGCGGGGCAGTGTGG,1400
19,CCACGTCCACAAAGGAAACCGCGGCCTGCCCGGGGA,1590
20,TGCAGTCTCAACTTCCTGCGGTCAAGTGATCCTTCA,6540
